# Target: CRX (Homo sapiens, UniProt O43186 26-111, E42D)
# Assay: PBM; 200 nM protein, PBS
# Settings: dsDNA, one strand shown
# Sequence of CRX (Homo sapiens, UniProt O43186 26-111, E42D) (O43186 26-111 E42D): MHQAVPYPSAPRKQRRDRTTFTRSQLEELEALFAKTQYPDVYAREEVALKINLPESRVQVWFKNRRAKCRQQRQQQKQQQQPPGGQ
row,Sequence,binding signal
1,GATTATCC,"12.9 upbm affinity estimate (log intensity, higher = more binding, comparable within an allelic series)"
2,CGTTCTAC,"8.39 upbm affinity estimate (log intensity, higher = more binding, comparable within an allelic series)"
3,CGACGGAC,"8.15 upbm affinity estimate (log intensity, higher = more binding, comparable within an allelic series)"
4,GGGTGGCA,"8.24 upbm affinity estimate (log intensity, higher = more binding, comparable within an allelic series)"
5,CCACCGAG,"8.21 upbm affinity estimate (log intensity, higher = more binding, comparable within an allelic series)"
6,ACTGGACC,"8.07 upbm affinity estimate (log intensity, higher = more binding, comparable within an allelic series)"
7,CGAGTGCG,"8.15 upbm affinity estimate (log intensity, higher = more binding, comparable within an allelic series)"
8,ATAAAACC,"10.4 upbm affinity estimate (log intensity, higher = more binding, comparable within an allelic series)"
9,AGAGAGAC,"8.46 upbm affinity estimate (log intensity, higher = more binding, comparable within an allelic series)"
10,CCGAACCG,"8.3 upbm affinity estimate (log intensity, higher = more binding, comparable within an allelic series)"
11,GCAGATCA,"10 upbm affinity estimate (log intensity, higher = more binding, comparable within an allelic series)"
12,GATTATAA,"12.6 upbm affinity estimate (log intensity, higher = more binding, comparable within an allelic series)"
13,ATAATATC,"10.9 upbm affinity estimate (log intensity, higher = more binding, comparable within an allelic series)"
14,AATTCCAT,"10.1 upbm affinity estimate (log intensity, higher = more binding, comparable within an allelic series)"
15,ACCCAGTG,"8.16 upbm affinity estimate (log intensity, higher = more binding, comparable within an allelic series)"
16,CGCCCCTC,"8.45 upbm affinity estimate (log intensity, higher = more binding, comparable within an allelic series)"
17,CCGGATAA,"11.3 upbm affinity estimate (log intensity, higher = more binding, comparable within an allelic series)"
18,CATGACAG,"8.16 upbm affinity estimate (log intensity, higher = more binding, comparable within an allelic series)"
19,CTGGTCGA,"8.35 upbm affinity estimate (log intensity, higher = more binding, comparable within an allelic series)"
20,CCTCGCCC,"8.52 upbm affinity estimate (log intensity, higher = more binding, comparable within an allelic series)"

# Target: PITX2 (Homo sapiens, UniProt Q99697 72-157)
# Assay: PBM; 200 nM protein, PBS
# Settings: dsDNA, one strand shown
row,Sequence,binding signal
1,AGATTAGG,"12.3 upbm affinity estimate (log intensity, higher = more binding, comparable within an allelic series)"
2,CGCTAATC,"12.2 upbm affinity estimate (log intensity, higher = more binding, comparable within an allelic series)"
3,GGGCTTAA,"12.7 upbm affinity estimate (log intensity, higher = more binding, comparable within an allelic series)"
4,AGATTAAC,"12.7 upbm affinity estimate (log intensity, higher = more binding, comparable within an allelic series)"
5,GTAATCCA,"12.9 upbm affinity estimate (log intensity, higher = more binding, comparable within an allelic series)"

# Target: T1, NKX2-4 (Homo sapiens, UniProt Q9H2Z4 175-261, R246Q)
# T1 sequence: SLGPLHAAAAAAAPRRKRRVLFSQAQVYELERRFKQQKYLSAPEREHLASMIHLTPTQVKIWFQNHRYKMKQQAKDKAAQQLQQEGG
# Assay: PBM; 200 nM protein, PBS
# Settings: dsDNA, one strand shown
row,Sequence,binding signal
1,GCTGCCGA,"9.29 upbm affinity estimate (log intensity, higher = more binding, comparable within an allelic series)"
2,CACCGCGG,"9.54 upbm affinity estimate (log intensity, higher = more binding, comparable within an allelic series)"
3,AGAGGGCC,"11.9 upbm affinity estimate (log intensity, higher = more binding, comparable within an allelic series)"
4,CAGTCCCG,"9.57 upbm affinity estimate (log intensity, higher = more binding, comparable within an allelic series)"
5,CCCTGCGC,"9.27 upbm affinity estimate (log intensity, higher = more binding, comparable within an allelic series)"
6,CTGGGGGC,"9.37 upbm affinity estimate (log intensity, higher = more binding, comparable within an allelic series)"
7,GCGCCGCC,"9.62 upbm affinity estimate (log intensity, higher = more binding, comparable within an allelic series)"
8,GCGACCGC,"9.69 upbm affinity estimate (log intensity, higher = more binding, comparable within an allelic series)"

# Target: HOXB9 (Homo sapiens, UniProt P17482 171-250, R186Q)
# Sequence (P17482 171-250 R186Q): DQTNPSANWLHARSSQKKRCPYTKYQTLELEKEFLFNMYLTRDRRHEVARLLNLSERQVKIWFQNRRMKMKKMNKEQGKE
# Assay: PBM; 200 nM protein, PBS
# Settings: dsDNA, one strand shown
row,Sequence,binding signal
1,CACCGCGG,"8.55 upbm affinity estimate (log intensity, higher = more binding, comparable within an allelic series)"
2,AGAGGGCC,"8.57 upbm affinity estimate (log intensity, higher = more binding, comparable within an allelic series)"
3,CTGGGGGC,"8.44 upbm affinity estimate (log intensity, higher = more binding, comparable within an allelic series)"
4,GCGCCGCC,"8.63 upbm affinity estimate (log intensity, higher = more binding, comparable within an allelic series)"

# Target: CRX (Homo sapiens, UniProt O43186 26-111, R41L)
# Sequence (O43186 26-111 R41L): as the sequence (O43186 26-111 E42D) above, with R16L, D17E counted along it
# Assay: PBM; 200 nM protein, PBS
# Settings: dsDNA, one strand shown
row,Sequence,binding signal
1,CGTATACG,"8.43 upbm affinity estimate (log intensity, higher = more binding, comparable within an allelic series)"
2,AGAATCCC,"10.1 upbm affinity estimate (log intensity, higher = more binding, comparable within an allelic series)"
3,AGATTAGG,"12.2 upbm affinity estimate (log intensity, higher = more binding, comparable within an allelic series)"
4,GCAACCGC,"8.34 upbm affinity estimate (log intensity, higher = more binding, comparable within an allelic series)"
5,AAATCCAA,"11 upbm affinity estimate (log intensity, higher = more binding, comparable within an allelic series)"
6,GGTGCTTA,"10.4 upbm affinity estimate (log intensity, higher = more binding, comparable within an allelic series)"
7,GATTATCC,"12.8 upbm affinity estimate (log intensity, higher = more binding, comparable within an allelic series)"
8,CGCTAATC,"12.3 upbm affinity estimate (log intensity, higher = more binding, comparable within an allelic series)"
9,CGTTCTAC,"8.27 upbm affinity estimate (log intensity, higher = more binding, comparable within an allelic series)"
10,CGACGGAC,"8.24 upbm affinity estimate (log intensity, higher = more binding, comparable within an allelic series)"
11,GGGTGGCA,"8.32 upbm affinity estimate (log intensity, higher = more binding, comparable within an allelic series)"
12,CCACCGAG,"8.2 upbm affinity estimate (log intensity, higher = more binding, comparable within an allelic series)"
13,ACTGGACC,"8.11 upbm affinity estimate (log intensity, higher = more binding, comparable within an allelic series)"
14,CGAGTGCG,"8.17 upbm affinity estimate (log intensity, higher = more binding, comparable within an allelic series)"
15,ATAAAACC,"10.2 upbm affinity estimate (log intensity, higher = more binding, comparable within an allelic series)"
16,AGAGAGAC,"8.33 upbm affinity estimate (log intensity, higher = more binding, comparable within an allelic series)"

row,Sequence,binding signal
1,CTTAAGCC,"11.9 upbm affinity estimate (log intensity, higher = more binding, comparable within an allelic series)"
2,CCGAACCG,"8.28 upbm affinity estimate (log intensity, higher = more binding, comparable within an allelic series)"
3,GCAGATCA,"9.94 upbm affinity estimate (log intensity, higher = more binding, comparable within an allelic series)"
4,GATTATAA,"12.6 upbm affinity estimate (log intensity, higher = more binding, comparable within an allelic series)"
5,ATAATATC,"10.8 upbm affinity estimate (log intensity, higher = more binding, comparable within an allelic series)"
6,AATTCCAT,"9.91 upbm affinity estimate (log intensity, higher = more binding, comparable within an allelic series)"
7,ACCCAGTG,"8.13 upbm affinity estimate (log intensity, higher = more binding, comparable within an allelic series)"
8,CGCCCCTC,"8.42 upbm affinity estimate (log intensity, higher = more binding, comparable within an allelic series)"
9,AGGCTTAA,"12.1 upbm affinity estimate (log intensity, higher = more binding, comparable within an allelic series)"
10,GGGCTTAA,"12.1 upbm affinity estimate (log intensity, higher = more binding, comparable within an allelic series)"
11,AGATTAAC,"12.6 upbm affinity estimate (log intensity, higher = more binding, comparable within an allelic series)"
12,CCGGATAA,"10.9 upbm affinity estimate (log intensity, higher = more binding, comparable within an allelic series)"
13,GTAATCCA,"12.7 upbm affinity estimate (log intensity, higher = more binding, comparable within an allelic series)"
14,CATGACAG,"8.25 upbm affinity estimate (log intensity, higher = more binding, comparable within an allelic series)"
15,CTGGTCGA,"8.29 upbm affinity estimate (log intensity, higher = more binding, comparable within an allelic series)"
16,CCTCGCCC,"8.44 upbm affinity estimate (log intensity, higher = more binding, comparable within an allelic series)"
